In PubChem BioAssay (NCI):
This is part of a sample that, as a whole, favours compounds with a hit. Of some 79,000 tested, about 15% had one in any assay. No stated cut-off is given here; in the data, active means growth inhibition above about 70%; inactive means the rest.

Experiments:
[1] = NCI Yeast Anticancer Drug Screen. Data for the rad50 strain (AID 155);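 further: 0% = growth of vehicle-only cultures of the same strain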; settings: S. cerevisiae rad50 strain growth inhibition; at 50.0 µM; stronger effect = higher value
Procedure, shortened: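 A DNA repair-deficient yeast mutant serves as the test organism; compound-induced growth inhibition is calculated against vehicle-treated cells.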

[2] = NCI Yeast Anticancer Drug Screen. Data for the mec2-1 strain (AID 157); settings: S. cerevisiae mec2-1 strain, at 50.0 µM, stronger effect = higher value
Procedure, shortened: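 mec2-1 yeast strain, carrying an alteration in DNA damage repair or cell cycle control, was exposed to compounds; growth inhibition was measured relative to vehicle-treated controls.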

[3] = NCI Yeast Anticancer Drug Screen. Data for the sgs1 mgt1 strain (AID 161);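 further: 0% = growth of cultures given vehicle only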; settings: S. cerevisiae sgs1 mgt1 strain, at 50.0 µM, stronger effect = higher value
Procedure, shortened: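 Compounds are added to genetically altered yeast, and growth is compared with cultures given vehicle alone to give percent inhibition.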

[4] = NCI Yeast Anticancer Drug Screen. Data for the cln2 rad14 strain (AID 165);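 further: 0% = growth equal to vehicle treated cultures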; settings: S. cerevisiae cln2 rad14 strain, at 50.0 µM, stronger effect = higher value
Procedure, shortened: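 Yeast carrying cln2 and rad14 alterations (cell cycle control and DNA damage repair) were exposed to compounds. Growth inhibition was measured against vehicle-treated controls.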

[5] = NCI Yeast Anticancer Drug Screen. Data for the bub3 strain (AID 167); settings: S. cerevisiae bub3 mutant strain, at 50.0 µM, stronger effect = higher value
Procedure, shortened: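 Inhibition values come from growth of compound-treated mutant yeast normalised to vehicle-treated controls.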

[6] = NCI Yeast Anticancer Drug Screen. Data for the mlh1 rad18 strain (AID 175); settings: S. cerevisiae mlh1 rad18 strain growth inhibition; at 50.0 µM; stronger effect = higher value
Procedure, shortened: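 Growth inhibition of the yeast strain was measured after compound exposure and expressed relative to vehicle-treated controls. The strain carries defined defects in DNA damage repair.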

Measured: growth inhibition

CCOC(=O)C(C(C)=O)C(c1ccc(N(C)C)cc1)C(C(C)=O)C(=O)OCC (stereo unspecified)
inactive: [1] 8.75% | [2] -7% | [3] 7.75% | [4] -6.2% | [5] -4% | [6] 9.45%

CCOC(=O)/C(C#N)=C/C=C1C=CN(C)C=C1
inactive: [1] 8.95% | [2] -4.4% | [3] -1.4% | [4] -30.9% | [5] 0.1% | [6] -10.1%

O=C(Nc1ccc(Cl)cc1Cl)C1C(=O)C(=O)N(c2ccc(Cl)cc2Cl)C1=O (stereo unspecified)
inactive: [1] 10.8% | [2] -10.1% | [3] -1.35% | [4] 26% | [5] 0.8% | [6] 14.4%

O=C(Nc1cccc(O)c1)OC1CCCCC1
inactive: [1] 25.8% | [2] 6.05% | [3] 25.2% | [4] -18.1% | [5] 34% | [6] 24.4%

O=C(O)Cc1cccc2nnnn12
inactive: [1] 14.2% | [2] -17.8% | [3] -7.5% | [4] 15.1% | [5] -4.75% | [6] 23.9%

CC(C)C1=CC(=O)C(C)(C2=NC(C)(C)CO2)c2ccccc21 (stereo unspecified)
inactive: [1] -0.1% | [2] -9.35% | [3] 4.4% | [4] 22.7% | [5] -10.5% | [6] 5.3%

Cc1cc(=O)oc2cc(OCCCOc3ccc4c(C)cc(=O)oc4c3)ccc12
inactive: [1] 19.1% | [2] 5.45% | [3] -2.1% | [4] -4.1% | [5] -5.2% | [6] 13.3%

c1cc(N2CCOCC2)ccc1Cc1ccc(N2CCOCC2)cc1
inactive: [1] -13.2% | [2] 0.9% | [3] -4.1% | [4] 0.45% | [5] -17.6% | [6] -13.1%

CN(/N=C/c1ccccn1)C1=NCCCCN1
inactive: [1] -33.5% | [2] 3.15% | [3] -23.1% | [4] 22.2% | [5] 8.9% | [6] -8.65%

FC(F)(F)c1ccc(C=NC23CC4CC(CC(C4)C2)C3)cc1
inactive: [1] -8.85% | [2] -9% | [3] -16.2% | [4] -27.1% | [5] -18.9% | [6] -30.9%

COC(=O)CCC(=O)CC(=O)C(=O)Nc1ccc(F)cc1
inactive: [1] 3.2% | [2] 3.75% | [3] -1.7% | [4] -2.6% | [5] -15.6% | [6] 7.75%

COC1=CC(=O)C=C(OC)C1=O
inactive: [1] -2.55% | [2] -12.8% | [3] -28.6% | [4] 6.25% | [5] -25.4% | [6] -11.6%

CC1=C(c2ccc(C)cc2)NC(=S)C(C)C(c2ccc(C)cc2)=N1 (stereo unspecified)
inactive: [1] -11.2% | [2] -24.6% | [3] 15.3% | [4] 8.15% | [5] 0.95% | [6] 19.8%

COc1ccc2c(c1)CCC1=C2CC2C(=O)C1(C)CCC2(C)OC(C)=O (stereo unspecified)
inactive: [1] -4.35% | [2] -11.1% | [3] -1.3% | [4] -40.5% | [5] 10.1% | [6] -14.2%

CNCC(N)=O
inactive: [1] -0.05% | [2] 5.95% | [3] 15.3% | [4] -2.95% | [5] -2.4% | [6] 33%

O=S1(=O)C2C=CC1CCCC2
inactive: [1] 3.35% | [2] -12.7% | [3] -6.9% | [4] -30.9% | [5] -11.6% | [6] 2.05%

COc1ccc(C(C)=O)cc1
inactive: [1] 34.5% | [2] 18.8% | [3] 30.6% | [4] 37.1% | [5] 29.9% | [6] 18.9%

CCOC(=O)c1c(/N=C/c2cc(Br)cc(Br)c2O)sc2c1CCCC2
inactive: [1] -14.2% | [2] -19.1% | [3] -13.2% | [4] -15.1% | [5] -13.9% | [6] -25.1%

CCOC(=O)c1c(-c2ccc(OC)cc2)c(C#N)c(=S)n(C2OC(COC(C)=O)C(OC(C)=O)C(OC(C)=O)C2OC(C)=O)c1-c1ccccc1 (stereo unspecified)
inactive: [1] -4.6% | [2] 0.05% | [3] -3.2% | [4] 21.6% | [5] 11.9% | [6] 13.4%

COC(=O)C1C2CC3C(OC(=O)C31)C2OC(=O)[C@](OC)(c1ccccc1)C(F)(F)F (stereo partly specified)
inactive: [1] 24.2% | [2] 20.9% | [3] 10.6% | [4] -25.4% | [5] 15.5% | [6] 28.6%

Cc1ccc(S(=O)(=O)NC(C)C(=O)O)cc1 (stereo unspecified)
inactive: [1] -1.5% | [2] -6.65% | [3] 4.9% | [4] 3.2% | [5] -7.65% | [6] 4.6%
